SW480 rerep = DNA re-replication induction in SW480 cells. AID 624297. hit rate 1.8% among 340,000. SW480 DNA re-replication, Hoechst DNA content imaging, 48 h. Potency, µM (doses to about 46.1 µM), for inactives: top-dose re-replication activation, actives largely listed as activators; also: % of control where 0% means no effect; nearly all actives have a fitted effect of over 55% in size
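Quantitative HTS format with DMSO vehicle controls; 48 hr drug incubation at 37 C, then 40 min Hoechst staining and scanning imager measurement at 405 nm excitation.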
KB-V1 MDR tox = kills drug-selected multidrug resistant KB-V1 cells. KB-V1 MDR cells viability, CellTiter-Glo, 72 h. hit rate 3.4% among 400,000. AID 1347076. Potency, µM (series often up to 46.1 µM), hits mostly cytotoxic; also: % is scaled to controls: 0 for no effect and ±100 for the full control effect; nearly all actives have a fitted effect of over 60% in size
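KB-V1 MDR subline cells in DMEM (phenol-red free, 10% FBS) exposed to compounds in qHTS concentration series for 72 h at 37 degrees C. Viability read by CellTiter-Glo luminescence; concentration-effect curves fitted after normalization and correction.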
MCF10A rereplic = induces DNA re-replication in MCF 10a normal breast cells; MCF 10A DNA re-replication, Hoechst nuclear intensity, 48 h; Potency, µM (highest dose often 46.1 µM), for inactives: at the highest dose activity, positive = re-replication, actives largely listed as activators; hit rate 2.9% among 350,000; AID 624296; also: % of control where 0% means no effect; nearly all actives have a fitted effect of over 50% in size
KB-3-1 cytotox = kills parental KB-3-1 adenocarcinoma cells. KB-3-1 viability, CellTiter-Glo ATP luminescence, 72 h. hit rate 1.4% among 400,000. Potency, µM (doses to about 46.1 µM), actives largely listed as cytotoxic. AID 1347075; also: % is scaled to controls: 0 for no effect and ±100 for the full control effect; nearly all actives have a fitted effect of over 60% in size
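Cells are dispensed, compounds pinned in, plates held at 37 °C for 72 h, then CellTiter-Glo is added and luminescence read after 10 minutes. Cell line: parental KB-3-1 in phenol-red-free DMEM, 10% FBS.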
PINK1 expr mod = changes PINK1 expression. PINK1 immunofluorescence, high-content cytometry, 24 h. Potency, µM (highest dose often 76.6 µM), for the others: top-dose activation (PINK1 increase), usual class: activators. hit rate 0.2% among 410,000; active = well fitted activation curve with a large enough effect; inconclusive = small, poorly fitted or top-dose-only effect; cell line not stated here; also: % of control where 0% means no effect; nearly all actives have a fitted effect of over 65% in size
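Compound titrations (5 concentrations, 24 h) on a stable cell line; DMSO and CCCP controls. Endpoint: fixed-cell PINK1 immunofluorescence with mitochondrial, cell and nuclear markers, scanned by microplate cytometer.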
Numbers without * were called inactive; i = inactive; ? = inconclusive; . = not tested or not shown; [ ] = remark or other dose. Sampled rows, rich in hits. Any-hit rate of the full collection: about 6.7%. Unless noted, calls follow the shape of the dose curve; as a rule, active = well fitted curve in the direction sought with a large enough effect; inconclusive = small, poorly fitted or top-dose-only effect, or another doubt; inactive = no such curve, though single readings can be large; an effect the other way counts as inactive or inconclusive. Potency is read from the fitted curve at half-maximal effect.

SMILES	SW480 rerep	KB-V1 MDR tox	MCF10A rereplic	KB-3-1 cytotox	PINK1 expr mod
NNC(=O)c1cc2c(ccc3ccccc32)o1	?	?	?	i	0%
C/C=C/Cn1c(SCc2ccccc2)nc2c1c(=O)[nH]c(=O)n2C	-2%	2.9µM*	4%	i	-1%
Cc1ccc(C(=O)NC(C)C2CC3CCC2C3)cc1 (centres undefined)	-11%	i	?	i	2%
CCOc1ccc(NS(=O)(=O)c2cc(OC)ccc2OC)cc1	0%	?	-4%	i	1%[38.3 µM]
CC1(C(=O)Nc2ccc(Cl)cc2)Cc2c(-c3ccc4c(c3)OCO4)ccnc2O1 (centres undefined)	.	?	.	?	7%
CC(C)(C)c1ccc(/C=C2\Oc3cc(O)ccc3C2=O)cc1	21µM*	i	21µM*	16µM*	?
Cc1ccccc1C1=NC(C(F)(F)F)(C(F)(F)F)c2c(n(C)c(=O)n(C)c2=O)N1	-7%	16µM*	8%	?	5%
CCCOc1ccc(C2C(=O)N(C3CCCCCC3)CC(=O)N2Cc2ccco2)cc1OC (centres undefined)	8%	1.3µM*	9%	i	4%
CSc1ccc(S(=O)(=O)NCC(=O)OCCOc2ccccc2)cc1[N+](=O)[O-]	4%	i	?	i	13%
CCCCOC(=O)c1ccc(NC(=O)CN2C(=O)NC3(CCCCCC3)C2=O)cc1	-38%	i	?	?	1%
O=c1c2ccccc2nc(N/N=C/c2c(O)ccc3ccccc23)n1O	?	i	3.3µM*	?	-1%
CCC(=O)N1CCN=C1SCc1cccc(C(F)(F)F)c1	4%	?	-2%	i	-1%
CCOCCCNC(=O)/C(C#N)=C/c1ccccc1F	-6%	i	-1%	i	2%
COc1cc(C(=O)NCc2nnc(SCC(=O)NCCc3ccccc3)o2)cc(OC)c1OC	-17%	?	5%	i	0%
CCCn1c(C(O)c2ccc3c(c2)OCO3)nc2ccccc21 (centres undefined)	15µM*	i	?	i	1%[38.3 µM]
COCCn1c(SCc2nc(N)nc(Nc3ccccc3C)n2)nc2ccccc2c1=O	2%	8.2µM*	23%	i	4%[38.3 µM]
Cc1cccc(-c2nc(SCC(=O)N3CCc4ccccc43)c3c(=O)n(C)c(=O)n(C)c3n2)c1	.	i	.	i	0%
CN1CCC(NCCC(c2ccc(F)cc2)c2ccc(Cl)cc2)CC1 (centres undefined)	?	?	?	16µM*	-2%
COc1ccc(S(=O)(=O)NCCOc2ccc(Cl)cc2)cc1	3%	i	5%	i	2%
COc1ccc(NS(=O)(=O)c2ccc(N3CCCC3=O)cc2)cn1	21µM*	?	10µM*	?	7%
O=C(Nc1c(Cl)cc(Cl)cc1C(=O)NCCN1CCOCC1)c1ccc(Cl)cc1Cl	-2%	?	24%	i	-5%[38.3 µM]
COc1ccc2c(/C=C/c3cc[n+](C)cc3)c[nH]c2c1	-1%	?	-14%	1.8µM*	?
Cc1cc(NC(=O)c2cc(-c3ccc(Cl)cc3)on2)n(-c2ccccc2)n1	.	i	.	i	0%
O=C1CCCc2cc3c(ccc4ccccc43)cc21	2%	i	18µM*	i	-1%
Cc1sc2c(c1C)c(=O)n(-c1ccc(Cl)cc1)c(=O)n2CC(=O)c1ccccc1	.	i	.	i	-1%
SMILES	SW480 rerep	KB-V1 MDR tox	MCF10A rereplic	KB-3-1 cytotox	PINK1 expr mod
CCc1ccc(C2c3c(-c4ccccc4O)n[nH]c3C(=O)N2Cc2ccncc2)cc1 (centres undefined)	.	i	.	?	8%
COC(=O)C1CCCCN1Cc1ccc2c(c1)CN(C1CCSCC1)CCO2 (centres undefined)	.	.	.	.	1%
O=c1c2ccccc2oc2cc(NCCCN3CCOCC3)ccc12	?	i	16µM*	i	1%
N#C/C(=C\c1c(Oc2ccc(Cl)cc2)nc2ccccn2c1=O)C(=O)NC1CCS(=O)(=O)C1 (centres undefined)	?	i	5.2µM*	?	4%
CC1=CS/C(=C(/C#N)C(=O)NCc2ccco2)N1c1ccccc1	-2%	i	6%	i	0%
COc1cccc(CC2(CO)CCCN(Cc3[nH]c4ccc(C)cc4c3C)C2)c1 (centres undefined)	?	?	3.3µM*	?	-1%
CCCn1c(=O)[nH]c2ccccc21	-6%	i	-2%	i	-2%
CCCc1nc2ccccc2c(C(=O)OCC(=O)N2CCc3ccccc32)c1CC	0%	6.5µM*	21µM*	?	4%
CCn1c(C)cc(C(=O)CSc2nnnn2C2CCCC2)c1C	1%	9.2µM*	?	i	5%
O=C1C=CC(n2cc(F)c(=O)[nH]c2=O)O1 (centres undefined)	.	i	.	i	3%
COc1ccc(/C(O)=C/c2nc3ccccc3n(-c3ccccc3)c2=O)cc1	?	i	8.2µM*	i	?
Cc1cccc2c(C(=O)N3CCN(c4ccccc4)CC3)cc(-c3ccncc3)nc12	6.5µM*	3.7µM*	7.3µM*	4.1µM*	0%
N=c1ccn(Cc2ccc(Cl)c(Cl)c2)cc1	0%	i	9%	?	40µM*
CC1=CC(C)(C)Nc2ccc(OC(=O)CCN3C(=O)c4ccccc4C3=O)cc21	9.2µM*	?	6.5µM*	?	-1%
COc1cccc(-c2cnc3c(NC=O)cc(-c4ccccc4Oc4ccccc4)cn23)c1	.	21µM*	.	?	-1%
O=C(Cc1ccc(Cl)c(Cl)c1)N1CCOCC1	2%	i	1%	i	-1%
O=C(COC(=O)c1ccccn1)NCc1cccs1	-56%	?	?	i	-2%
CCC[N+](C)(C)c1ccc(/C=C/c2ccncc2)cc1	.	i	.	1.5µM*	.
COc1cc(C(=O)NC(C)C2CC3CCC2C3)ccc1OC(F)F (centres undefined)	7%	21µM*	14%	i	3%
CSc1nccc(-c2nn(-c3ccc(C)cc3)ccc2=O)n1	13µM*	2.9µM*	8.2µM*	5.2µM*	4%
COc1ccccc1CNS(=O)(=O)CCNCCc1ccccc1	5%	i	21µM*	i	-1%
CCOc1ccc(C(=O)NC(C(=O)NCC(c2cccs2)N(C)C)C(C)C)cc1 (centres undefined)	-19%	i	0%	i	-1%
CC(C)n1cc(CN2CCC(C(=O)Nc3cccc(-c4cccc(Cl)c4)c3)CC2)cn1	3.3µM*	?	18µM*	?	0%

Source: PubChem BioAssay (National Center for Advancing Translational Sciences (NCATS))
